Measurements: PubChem BioAssay (NCATS)
Activity calls are given as the source filed them. The call rests on the fitted dose curve.

Assay: qHTS drug screen for cell cycle checkpoint inhibitors in PARPi-resistant BRCA-mutant ovarian cancer cell lines. (AID 1963452)
Conditions: PEO1/OlaR viability, CellTiter-Glo luminescence, 96 h; active compounds read low
Outline: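 PEO1, PEO4 and PEO1/OlaR ovarian cancer cells, 600 per well, exposed 96 h at 37C to a dilution series. Viability read by CellTiter-Glo luminescence, normalized to DMSO and empty wells; activity summarized as Z-AUC.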

Q: For `Nc1nc2[nH]cc(CCc3ccc(C(=O)N[C@@H](CCC(=O)O)C(=O)O)cc3)c2c(=O)[nH]1`, which Z-AUC is on record?
A: 1.34 (inactive)

Q: Which Z-AUC does the source give for `Cc1cc(-c2ccc(CC(=O)Nc3ccc(-c4cccnc4)cc3)cc2)ccn1` here?
A: 1.38 (inactive)

Q: Which Z-AUC does the source give for `N#CC[C@H](C1CCCC1)n1cc(-c2ncnc3[nH]ccc23)cn1` here?
A: 0.476 (inactive)

Q: With `CC(=O)NC(C)c1ccc(Oc2ccc(OC(C)C)cc2)cc1` (configuration not stated) as the compound, how does the Z-AUC read?
A: 0.0363 (inactive)

Q: Which Z-AUC does the source give for `COc1ccc(COc2cc3oc(=O)c4cc(C(C)O)ccc4c3cc2OC)cc1` (configuration not stated) here?
A: 1.06 (inactive)

Q: For `Cn1cnc2c(F)c(Nc3ccc(Br)cc3Cl)c(C(=O)NOCCO)cc21`, which Z-AUC is on record?
A: 0.189 (inactive)

Q: Which Z-AUC does the source give for `CC1(C)Cc2c(-c3ccccc3)c(-c3ccc(Cl)cc3)c(CC(=O)O)n2C1` here?
A: 0.0211 (inactive)

Q: Which Z-AUC does the source give for `COc1ccc(-c2ccc3c(N4CCOCC4)nc(N4C[C@@H](C)O[C@@H](C)C4)nc3n2)cc1CO` here?
A: 1.56 (inactive)

Q: With `CNCc1ccc(-c2[nH]c3cc(F)cc4c3c2CCNC4=O)cc1` as the compound, how does the Z-AUC read?
A: 0.567 (inactive)

Q: For `CCOc1cc(N2CCC(O)CC2)ccc1Nc1ncc2c(n1)N(C)c1ccccc1C(=O)N2C`, which Z-AUC is on record?
A: -0.264 (inactive)

Q: Which Z-AUC does the source give for `CS(=O)(=O)Oc1ccc2c(NC(N)=O)c(C(=O)c3ccc(Cl)cc3Cl)oc2c1` here?
A: 1.2 (inactive)

Q: For `COc1cc(Nc2ncc3c(n2)-c2ccc(Cl)cc2C(c2c(F)cccc2OC)=NC3)ccc1C(=O)O`, which Z-AUC is on record?
A: -0.756 (inactive)

Q: With `COc1nc(-c2ccc3c(c2)OCO3)n(-c2ccc(NC(=O)CSc3ccccc3)cc2)n1` as the compound, how does the Z-AUC read?
A: 1.83 (inactive)

Q: For `CCCS(=O)(=O)Nc1ccc(F)c(C(=O)c2c[nH]c3ncc(Cl)cc23)c1F`, which Z-AUC is on record?
A: -0.11 (inactive)

Q: Which Z-AUC does the source give for `CCCCCCCc1ccc(CCc2cccc(O)c2C(=O)O)cc1` here?
A: 1.13 (inactive)

Q: Which Z-AUC does the source give for `Nc1nccc(-c2ccc3noc(-c4ccc(Cl)cc4)c3c2)n1` here?
A: 0.305 (inactive)

Q: Which Z-AUC does the source give for `C[C@]12CCC(=O)C=C1CC[C@@H]1[C@@H]2[C@@H](O)C[C@@]2(C)[C@H]1CC[C@]2(O)C(=O)CO` here?
A: 0.00041 (inactive)

Q: For `S=C(NCc1ccc2c(c1)OCO2)N1CCN(c2ncnc3c2oc2ccccc23)CC1`, which Z-AUC is on record?
A: -0.165 (inactive)

Q: For `O=c1[nH]c(-c2ccc(C(F)(F)F)cc2)nc2c1CSCC2`, which Z-AUC is on record?
A: 0.604 (inactive)

Q: With `OC[C@H](Cc1ccccc1)Nc1nc(Oc2ccc3c(c2)CCC3)nc2c1ncn2Cc1ccc(-c2ccccc2)cc1` as the compound, how does the Z-AUC read?
A: 0.712 (inactive)

Q: Which Z-AUC does the source give for `COc1cc2nccc(Oc3ccc(NC(=O)NC4CC4)c(Cl)c3)c2cc1C(N)=O` here?
A: -1.2 (inactive)

Q: With `CN[C@@H](C)C(=O)N[C@H]1CCCC[C@H]2CC[C@@H](C(=O)N[C@@H](c3ccccc3)c3cn(CCCCc4ccc(CCCCn5cc([C@@H](NC(=O)[C@@H]6CC[C@@H]7CCCC[C@H](NC(=O)[C@H](C)NC)C(=O)N76)c6ccccc6)nn5)cc4)nn3)N2C1=O` as the compound, how does the Z-AUC read?
A: 1.6 (inactive)

Q: With `O=C(Nc1cccnc1)N1CCC(Cc2cccc(Oc3ccc(C(F)(F)F)cn3)c2)CC1` as the compound, how does the Z-AUC read?
A: -0.589 (inactive)

Q: With `OCCC#Cc1nc(-c2ccc(F)cc2)c(-c2ccncc2)n1CCCc1ccccc1` as the compound, how does the Z-AUC read?
A: 1.23 (inactive)

Q: With `Cc1ccnc(NS(=O)(=O)c2ccc(NC(=O)Nc3ccc(S(=O)(=O)Nc4nccc(C)n4)cc3)cc2)n1` as the compound, how does the Z-AUC read?
A: -1 (inactive)

Q: With `C/C(=C\C(=O)Nc1ccccc1C(=O)O)c1ccc2ccccc2c1` as the compound, how does the Z-AUC read?
A: 0.258 (inactive)

Q: For `CC1(C)CNc2cc(NC(=O)c3cccnc3NCc3ccncc3)ccc21`, which Z-AUC is on record?
A: 1.35 (inactive)

Q: With `COc1cccc2cc(-c3nc(C4CCC(C(=O)O)CC4)n4ncnc(N)c34)[nH]c12` (configuration not stated) as the compound, how does the Z-AUC read?
A: -0.482 (inactive)

Q: With `Cc1cccc(-c2nn(C(=S)Nc3ccccc3)cc2-c2ccnc3ccccc23)n1` as the compound, how does the Z-AUC read?
A: 0.884 (inactive)

Q: For `CCn1c(-c2nonc2N)nc2cnc(Oc3cccc(NC(=O)c4ccc(OCCN5CCOCC5)cc4)c3)cc21`, which Z-AUC is on record?
A: 0.926 (inactive)

Q: For `O=C1[C@H](Cc2ccc(O)cc2)N2C(=O)CCN(C(=O)NCc3ccccc3)[C@H]2CN1Cc1cccc2ccccc12`, which Z-AUC is on record?
A: 0.428 (inactive)

Q: With `CCOc1ccn(-c2ccc(F)cc2)c(=O)c1C(=O)Nc1ccc(Oc2ccnc(N)c2Cl)c(F)c1` as the compound, how does the Z-AUC read?
A: -0.773 (inactive)

Q: For `COc1c(Cl)cc2c([nH]c3cnccc32)c1NC(=O)c1cccnc1C`, which Z-AUC is on record?
A: 1.1 (inactive)

Q: Which Z-AUC does the source give for `CN(C)C(=O)c1ccc(S(=O)(=O)c2ccc(NC(=O)[C@@](C)(O)C(F)(F)F)c(Cl)c2)cc1` here?
A: 0.422 (inactive)

Q: Which Z-AUC does the source give for `CC(C)c1onc(-c2c(Cl)cccc2Cl)c1COc1ccc(/C=C/c2cccc(C(=O)O)c2)c(Cl)c1` here?
A: 0.394 (inactive)

Q: With `CCC(=O)N[C@H]1CC[C@H](C(=O)N(C)c2ccc(-c3nc4ccccc4o3)cc2)C1` as the compound, how does the Z-AUC read?
A: -0.0495 (inactive)

Q: For `CNC(=O)c1ccc(N2C(=S)N(c3ccc(C#N)c(C(F)(F)F)c3)C(=O)C2(C)C)cc1F`, which Z-AUC is on record?
A: 0.0364 (inactive)
